# Compound activity deposited in PubChem BioAssay by National Center for Advancing Translational Sciences (NCATS).
# Compounds with a hit are over-represented: about 4.6% of the library has one in this group of screens.
# TRHR enhancer = qHTS for Small Molecule Agonists and Allosteric Enhancers of Human TRH Receptor: Primary Screen for Enhancers; TRHR cells, fluo-8 calcium fluorescence, EC20 TRH enhancement; enhancement, % at 2 µM; AID 493056, 2011; hit rate 0.66% among 360,000; Thyrotropin-releasing hormone receptor (Homo sapiens), P34981; in the data active means enhancement above about 30%; further: 0% is about no effect
#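 TRHR-expressing cells loaded with fluo-8 calcium dye were read kinetically (ex 480/em 530) during compound addition, then stimulated with an EC20 of TRH (10 nM final). Enhancement of the Gq-mediated intracellular calcium response was scored.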
# D1 antag = Antagonist of Human D 1 Dopamine Receptor: qHTS. D(1A) dopamine receptor (Homo sapiens), P21728. HEK293 TREx D1 cells, calcium flux, dopamine EC80; hits give low values. activity change, negative = inhibition, % at 10 µM. hit rate 3.2% among 360,000. AID 504652, 2011; in the data active means activity change below about -30%; further: on the % scale 0 is the no-effect control and ±100 the full control effect
# Target sequence (P21728 whole entry, looked up): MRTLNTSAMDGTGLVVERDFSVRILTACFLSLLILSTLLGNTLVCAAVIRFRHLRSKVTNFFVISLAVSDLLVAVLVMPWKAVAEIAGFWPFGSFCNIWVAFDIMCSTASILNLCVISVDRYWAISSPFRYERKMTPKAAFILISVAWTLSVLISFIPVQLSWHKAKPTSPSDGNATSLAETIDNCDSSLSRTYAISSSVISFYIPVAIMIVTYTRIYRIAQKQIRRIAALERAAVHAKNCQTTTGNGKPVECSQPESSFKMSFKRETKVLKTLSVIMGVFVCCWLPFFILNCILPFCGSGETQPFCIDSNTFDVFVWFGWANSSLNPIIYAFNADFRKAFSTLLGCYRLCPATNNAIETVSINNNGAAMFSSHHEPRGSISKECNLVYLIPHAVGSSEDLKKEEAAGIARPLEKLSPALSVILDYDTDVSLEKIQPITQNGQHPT
#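 Compound effects on dopamine-evoked calcium signalling were measured in tetracycline-induced HEK293 Trex D1 cells. Dopamine at EC80 followed a 180 s compound pre-read, and fluorescence was tracked kinetically for 180 s more.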
# TRHR agonist = qHTS for Small Molecule Agonists and Allosteric Enhancers of Human TRH Receptor: Primary Screen for Agonists. activation, % at 2 µM. hit rate 0.18% among 360,000. AID 493084, 2011. TRHR cells, calcium flux fluo-8, FDSS agonist mode. Thyrotropin-releasing hormone receptor (Homo sapiens), P34981; further: 0% is about no effect
#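 Steps: seed TRHR cells overnight; add fluo-8 no-wash Ca dye, RT 30 min–1.5 h; record 10 s baseline; pin-transfer compounds; monitor fluorescence 1 cycle/s for the agonist window. Calcium increases flag candidate agonists.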
# D1 agonist = Allosteric Agonists of the Human D1 Dopamine Receptor: qHTS; HEK293 T-REx D1 cells, calcium flux, agonist mode; activation, % at 2 µM; D(1A) dopamine receptor (Homo sapiens), P21728; AID 504660, 2011; hit rate 1% among 360,000; further: 0% is about no effect
#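 Tetracycline-induced HEK293 TREx D1 cells, force-coupled to calcium signalling, were dye-loaded with a no-wash calcium kit. Compound was pin-added after a 10 s baseline. Fluorescence was read kinetically at 1 cycle/s for 180 s, with calcium rises flagged as agonism.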
# D1 potentiator = Potentiators of Human D1 Dopamine Receptor: qHTS; hit rate 0.036% among 360,000; AID 504651, 2011; D(1A) dopamine receptor (Homo sapiens), P21728; potentiation, % at 10 µM; HEK293 TREx D1 cells, calcium flux, dopamine EC20 potentiation; in the data active means potentiation above about 30%; further: 0% is about no effect
# * hit, by the source's call; . = no result given. Unless noted, no stated cut-off is given here; in the data, active means activation above about 30%; inactive means the rest.
SMILES,TRHR enhancer,D1 antag,TRHR agonist,D1 agonist,D1 potentiator
COc1ccc(CNc2oc(/C=C/c3cc(OC)c(OC)c(OC)c3)nc2C#N)cc1,1.1,4.0,3.6,39.8*,0.8
CN1CCN(CCCNC(=O)c2cn(C)c3ccc(S(=O)(=O)N(C)C)cc3c2=O)CC1,-3.8,-6.5,0.2,3.7,-3.9
Cc1ccc2c(c1)N(C(=O)CCC(=O)N1CCOCC1)CCO2,-1.8,-31.2*,-0.1,2.6,-10.2
Cc1ccccc1Cn1c(SCc2ccc(C(=O)NCc3cccs3)cc2)nc2ccncc21,13.3,-28.5,-0.4,19.6,-4.2
Cc1cccc(N2CCN(C(=O)c3nn(C)c4c3CSc3ccccc3-4)CC2C)c1 (centres undefined),0.1,-46.3*,0.4,0.8,-5.2
CN(C)S(=O)(=O)N1CCC(Oc2ccc(C(=O)N3CCCCCCC3)cc2)CC1,12.5,-34.9*,0.3,22.7,-7.6
COc1ccccc1N1CCN(C(=O)c2cnn(-c3ccc(C)c(C)c3)c2C2CCN(C(=O)OC(C)(C)C)CC2)CC1,-6.7,-9.1,-1.1,3.8,4.5
CCn1cc(CN2CCCC(C(=O)Nc3cccc(-n4cccn4)c3)C2)c(C)n1 (centres undefined),8.1,-7.5,0.6,0.6,1.3
Cn1c(=O)c(C(=O)NNC(=O)c2cccc(Cl)c2)c(O)c2ccccc21,-1.0,0.3,0.4,2.0,-1.4
CCOc1ccccc1-n1ccnc(NCc2ccc(F)cc2)c1=O,-2.9,9.6,0.2,1.3,4.3
CCC1=C(OC(=O)N(CC)CC)N2C(=O)OC(=NCC(=O)OC)[C@]2(C)[C@H]2C1=CC[C@H]1C(=O)N(CC)C(=O)[C@H]12,-4.0,40.0,0.2,3.1,0.8
Cc1cc2c(s1)c1cnn(Cc3ccccc3Br)c(=O)c1n2C,-2.0,5.1,-2.2,2.1,-5.7
Cn1c(=O)c2c(nc(NCc3ccccc3)n2Cc2ccccc2Cl)n(C)c1=O,12.4,-30.3*,-0.1,-1.7,-6.5
COc1ccc(C(=O)N/N=C/c2cccnc2)cc1,-1.5,-5.3,1.2,4.7,6.2
Nc1c(C(=O)NCCc2ccccc2)nnn1CC(=O)Nc1ccc(Cl)cc1,6.9,-8.2,0.9,0.5,2.6
COc1ccccc1C(=O)NNC(=O)c1ccc(NS(=O)(=O)c2cccs2)cc1,1.3,7.4,1.0,6.7,-5.5
Cc1ccc(Cl)cc1N1CCN(c2ncnc3onc(-c4ccc(F)cc4)c23)CC1,-5.2,-35.8*,2.7,0.6,-6.5
CNC(=O)C(=O)NCCC1CCCCN1S(=O)(=O)c1cccs1 (centres undefined),-3.0,-4.9,-0.5,1.6,0.6
Cc1cc(SCC(=O)Nc2ccc(O)cc2)n2nc(C)c(-c3ccccc3)c2n1,7.5,-49.9*,0.1,2.6,-4.0
COc1ccc(C(=O)NCc2ccccc2CN2CCCC2)cc1S(=O)(=O)N1CCOCC1,4.4,-57.3*,0.3,0.7,-19.4
Cc1ccc2nc(CN3CCN(S(=O)(=O)c4ccc(F)cc4)CC3)oc2c1,1.6,0.6,-0.4,-1.0,5.3
Oc1ccc(Nc2nc3ccccc3n3cnnc23)cc1,0.2,0.6,0.0,-1.3,2.2
CCC(C)NC(=O)CCC(=O)N1Cc2ccccc2Oc2ncccc21 (centres undefined),12.8,-6.4,-1.5,4.5,-1.9
Cc1ccccc1OC(C)C(=O)N1CCC(Cc2ccccc2)CC1 (centres undefined),-4.7,-46.8*,-0.4,13.1,-1.9
Cc1cc(C)n2nc(SCC(=O)Nc3ccc(O)cc3)nc2n1,-1.8,-10.8,0.0,3.2,-7.3
SMILES,TRHR enhancer,D1 antag,TRHR agonist,D1 agonist,D1 potentiator
COc1cc([N+](=O)[O-])ccc1NC(=O)NCC1CCN(Cc2ccc(Cl)cc2)CC1,15.6,-33.0*,3.2,31.5*,-9.8
CC(=O)N1CCN(Cc2ccc(Br)s2)CC1,30.3*,8.3,0.5,2.9,1.8
C/C(=N/NC(=O)c1ccc2c(c1)OCO2)c1cccc([N+](=O)[O-])c1,-2.8,0.6,-0.5,-0.3,-1.3
Cc1cccc(Oc2ncnc3oc(-c4ccccc4)cc23)c1C,-6.9,-81.3*,0.1,0.9,-10.7
O=C(Nc1nc(-c2ccc(Cl)cc2)cs1)C1CCCO1 (centres undefined),1.4,-7.7,-0.2,-0.6,-6.7
Cc1ccc(/C=N/N2CCN(c3ccc(Cl)cc3)CC2)o1,8.0,-48.2*,0.2,0.9,-1.0
Cc1ccc(CNC(=O)CCCCCn2c(=O)c3sccc3n(CC(=O)N(C)c3ccccc3)c2=O)cc1,-9.4,9.8,-0.4,1.5,-0.3
CCN(C(=O)Cn1nc(C)n2c(cc3cc(C)ccc32)c1=O)c1ccccc1,1.3,-42.7*,-0.6,0.5,-5.5
COc1ccc(CNCCCSc2nnnn2-c2ccccc2)cc1,0.5,1.1,-0.1,22.6,-0.9
Nc1nc(N(Cc2ccccc2)Cc2ccccc2)nc(C(F)(F)F)n1,3.0,-34.1*,2.4,9.2,-8.8
O=S(=O)(NCc1ccc2c(c1)OCO2)c1cccc2cccnc12,1.3,-51.6*,0.4,8.4,3.8
CCC(=O)N1CCc2cc(Br)cc(S(=O)(=O)N3CCN(c4cccc(Cl)c4)CC3)c21,-1.1,9.4,0.2,0.0,-0.6
CCCS(=O)(=O)c1c(S(=O)(=O)CCC)c2cc(CC)ccn2c1C(=O)c1ccc(Cl)cc1,6.5,13.2,-0.4,1.9,4.0
Cc1ccc(S(=O)(=O)N2CCC(C(=O)Nc3ccc(C)c(Cl)c3)CC2)cc1,5.9,-39.0*,-0.9,14.4,-5.0
CCOc1ccc(-c2nnc(NC(=O)CCCOc3cccc(C)c3)o2)cc1,1.6,-33.0*,-0.4,4.3,3.0
Cc1ccc(Cl)c(NC(=O)Nc2csc3c2CCCC3)c1,-4.6,-29.1,0.2,0.5,-5.2
COc1ccc(Oc2ccc(/C=N/NC(=O)c3cccnc3)cc2[N+](=O)[O-])cc1,-26.2,-42.7*,-1.1,-2.9,-8.0
Cc1ccc(/C=C2/NC(=O)N(Cc3ccccc3F)C2=O)s1,-1.4,8.9,13.6,43.5*,-4.4
CC(Sc1nnc(-c2cccnc2)n1N)C(=O)N1CCOCC1 (centres undefined),-3.7,-1.4,0.1,3.0,10.6
Cc1ccccc1C(=O)NC1(C(F)(F)F)C(=O)Nc2c1c(=O)[nH]c(=O)n2CCc1ccccc1 (centres undefined),-2.5,-4.8,0.4,0.3,-5.1
CCOc1ccccc1-c1nnc(SCc2ccc(Cl)cc2)o1,3.7,-29.4,-1.6,61.5*,3.9
COc1ccc(N(CC(=O)Nc2ccc3c(c2)OCCO3)S(=O)(=O)c2c(C)nn(C)c2C)cc1,-1.3,-30.2*,0.0,1.2,-6.4
Cc1[nH]nc2nc3c(c(OC(=O)c4ccccc4)c12)c(=O)n(C)c(=O)n3C,7.0,-38.5*,0.3,-1.0,.
